From PubChem BioAssay
ELG1 DNA repair: ELG1-dependent DNA repair inhibition | HEK293T ELG1-luciferase reporter, luminescence, 16 h; DNA damage induced by 5-fluorouridine | Potency, µM (highest dose often 46.1 µM), without a hit: top-dose activity change, negative = inhibition, usual class: inhibitors | 330,000 compounds, 2.3% hits | AID 504467; also: potency is read from the fitted curve at half-maximal effect; nearly all actives have a fitted effect of over 55% in size
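HEK293T cells expressing luciferase-tagged ELG1 (2,000/well) received 5-Fluorouridine plus compound or DMSO for 16 hr at 37 °C. Luciferase was read by ONE-Glo luminescence after 30 min at room temperature.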
IL-1B inflam inh: inflammasome signaling inhibition, IL-1 beta readout; THP-1 LPS/ATP IL-1B secretion, AlphaLISA, 16 h; hits give low values; activity change, % at 57.5 µM; 360,000 compounds, 4.7% hits; AID 743279; in the data active = activity change below about -50%; inconclusive = mostly about -30% to -49%
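THP-1 cells pretreated 1 hr with compounds (up to 57.5 uM final), then stimulated with LPS (250 ng/mL final) plus ATP (1.25 mM final); secreted IL-1B measured by AlphaLISA after 16 hr, decreased signal indicating inhibition.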
HT1080NT lethal: kills 2HG-producing HT-1080-NT fibrosarcoma cells. HT-1080-NT fibrosarcoma viability, CellTiter-Glo ATP luminescence, 48 h. Potency, µM (titrated, usually from 46.1 µM), without a hit: top-dose activity, negative = less viability, hits mostly cytotoxic. 360,000 compounds, 1.6% hits;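 also: NT is the 2HG producing partner of a matched IDH1 knockdown line; potency is read from the fitted curve at half-maximal effect; 0% = DMSO-treated cells and -100% = media-only wells without cells; nearly all actives have a fitted effect of over 55% in size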
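Viability by CellTiter-Glo luminescence after 48 h compound exposure at 37C of HT-1080-NT cells (750/well, RPMI, 5% FBS). % activity scaled between DMSO wells and medium-only wells, then curve-fitted and categorized by curve class.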
TDP1 cell noCPT: qHTS for Inhibitors of human tyrosyl-DNA phosphodiesterase 1 (TDP1): qHTS in cells in absence of CPT; DT40 Tdp1-/- hTDP1 cells, no CPT, ATP luminescence, 48 h; Potency, µM (titrated, usually from 46.2 µM), without a hit: at the top dose activity change, negative = growth inhibition, hits mostly inhibitors; 420,000 compounds, 15% hits; AID 686978, 2013; also: potency is read from the fitted curve at half-maximal effect; nearly all actives have a fitted effect of over 55% in size
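Readout: luminescence from CellTiter-Glo after 30 min in the dark at RT. Cells: DT40 Tdp1-/- with stable hTDP1, 400/well. Exposure: compounds alone, ≥48 hr, 37 °C.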
HT1080 IDH1KD tx: kills HT-1080 cells with IDH1 knockdown; HT-1080 IDH1 knockdown viability, ATP luminescence, 48 h; 360,000 compounds, 2% hits; Potency, µM (doses to about 46.1 µM), for the others: at the top dose activity, negative = toxicity, most hits filed as cytotoxic;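 also: potency is read from the fitted curve at half-maximal effect; 0% = DMSO wells and -100% = cell-free medium wells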
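In this qHTS, HT-1080 cells depleted of IDH1 are exposed for 48 h at 37 °C to compound titrations. Toxicity is scored from CellTiter-Glo luminescence, with DMSO as full viability and medium alone as none.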
DT40 TDP1 CPT: DT40-hTDP1 cell growth loss with CPT | chicken DT40 Tdp1-/-;hTDP1 cells + 20 nM CPT, ATP luminescence, 48 h | Potency, µM (doses to about 46.2 µM), without a hit: at the top dose activity change, negative = growth inhibition, most hits filed as inhibitors | 420,000 compounds, 12% hits | AID 686979; also: potency is read from the fitted curve at half-maximal effect; nearly all actives have a fitted effect of over 55% in size
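Chicken DT40 Tdp1-/- cells complemented with human TDP1, 400 cells/well, exposed to compounds plus 20 nM camptothecin for at least 48 h at 37 C; viability read as ATP content by CellTiter-Glo luminescence.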
* = called active by the depositor; i = inactive; ? = inconclusive; . = not tested or not shown; [ ] = remark or other dose. Shown are actives, neighbours in structure and some others; about 19% of the full set was active somewhere. Unless noted, calls follow the shape of the dose curve; as a rule, active = well fitted curve in the direction sought with a large enough effect; inconclusive = small, poorly fitted or top-dose-only effect, or another doubt; inactive = no such curve, though single readings can be large; an effect the other way counts as inactive or inconclusive. Unless noted, % is scaled to controls: 0 for no effect and ±100 for the full control effect.

SMILES | ELG1 DNA repair | IL-1B inflam inh | HT1080NT lethal | TDP1 cell noCPT | HT1080 IDH1KD tx | DT40 TDP1 CPT
Cc1nc2ccccc2cc1C(=O)NCc1ccccc1 | . | 21 | 0% | 13µM* | -6% | ?
CCN(CC)S(=O)(=O)c1cccc(NC(=O)c2ccc(-n3nc(C)cc3C)cc2)c1 | 15µM* | ? | -6% | 23µM* | 0% | ?
CCSc1ncc(Cl)c(C(=O)Nc2nnc(CC)s2)n1 | . | . | . | -9% | . | -21%
Cn1c(=O)c2c(ncn2Cc2ccccc2)n(C)c1=O | -23% | 35 | 10% | -29% | -9% | ?
CC(=O)Nc1nonc1-c1nnc(SCc2cccc(Br)c2)n1C | . | . | . | 18µM* | . | 16µM*
CC(C)(C)C(=O)Cn1ncc(Br)c(Br)c1=O | ? | -100* | ? | 1.8µM* | ? | 4.6µM*
CCOc1cc(/C=C2\N=C(SC)SC2=O)cc([N+](=O)[O-])c1OC(C)=O | -4% | 18 | 4% | ? | 11% | 18µM*
CCCCNC(=O)CSc1nc2n[nH]c(C)c2c(=N)n1-c1ccccc1CC | . | . | . | 10µM* | . | 15µM*
Cc1cnc(NC(=O)COc2cccc3c2OC(C)(C)C3)s1 | 26% | -9 | -11% | ? | 6.5µM* | ?
COc1ccccc1CNC(=O)c1cc(S(=O)(=O)N2CCCCCC2)cn1C | . | . | . | -17% | . | -10%
COCCNc1nc(Nc2ccc(C)cc2C)c2sc(-c3ccccc3)cc2n1 | . | -25 | ? | 18µM* | ? | 26µM*
COC(=O)c1ccccc1-c1cc(C)cc2c1OC(CNC(=O)c1cc(C)n(C)n1)C2 (stereo not drawn) | . | . | . | ? | . | 8%[9.04 µM]
CCc1ccc(C(=O)c2cnc3ccc(OC)cc3c2N2CCN(CC)CC2)cc1 | 2% | -11 | -1% | ? | -17% | ?
Cc1ccc(-c2nnc(OCc3cccnc3)c3ccccc23)cc1 | ? | -83* | -15% | ? | -1% | -15%
CC(OC(=O)c1cnccn1)C(=O)Nc1nc(-c2cccc([N+](=O)[O-])c2)cs1 (stereo not drawn) | ? | -20 | 5% | ? | -2% | ?
COc1ccc(C=CC(=O)C=CC=Cc2ccccc2)cc1 | . | -52* | 3% | ? | ? | ?
O=C(CNS(=O)(=O)c1ccc(Cl)c(C(F)(F)F)c1)NC1CCCCCC1 | 18% | 24 | 2% | -21% | 5% | -16%
Cn1nc(C(=O)N2CCN(C(c3ccccc3)c3ccccc3)CC2)c2ccccc2c1=O | ? | -3 | ? | ? | ? | 23µM*
CCOc1ccc(NC(=O)c2cccc3ccccc23)cc1 | -24% | -2 | -4% | 8.2µM* | -20% | 12µM*
COc1cc(C(=O)NCC(=O)NC(C)CCc2ccccc2)cc(OC)c1OC (stereo not drawn) | 9% | 29 | 8% | 19% | 7% | -21%
CCOC(=O)c1[nH]c2cc3c(cc2c1NC(=O)CN1CCc2ccccc2C1)OCO3 | ? | -15 | -2% | 12µM* | -24% | 16µM*
CCN(C[C@H]1N[C@@](CC)(C(=O)OC)[C@H]2C(=O)N(Cc3ccccc3)C(=O)[C@@H]12)C(=O)NC(C)C | -6% | 0 | 4% | -2% | 6% | 7%
COc1ccc(-c2coc3c(C(=O)NCc4ccc(C(F)(F)F)cc4)cccc23)c(C)c1 | . | -7 | ? | -94% | ? | ?
C=CCn1c(SCC(=O)NCC2CCCO2)nc2scc(-c3ccc(OC)cc3)c2c1=O (stereo not drawn) | -5% | 0 | -5% | ? | 0% | ?
COc1ccc2nc(N/C(N)=N/C(=S)Nc3cccc(C)c3)nc(C)c2c1 | ? | -56* | -7% | 26µM* | -9% | ?
